{"source": "PubChem BioAssay"}
{"experiment": "small molecules captured by biotinylated probe aFGF2 – biochemical, small-molecule microarray, fluorescence 635/667, stem cell growth factor project, primary screen (AID 1067);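 note: measures binding of biotinylated aFGF2 protein to printed compounds on slides; z-score merges feature fluorescence and signal-to-noise across triplicate slides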", "conditions": "higher = more signal"}
{"smiles": "C[C@@H]1CCC2C(=O)N(Cc3ccccc3)C[C@@H](O)CN2[C@H]1c1ccc(Br)cc1", "note": "(stereo not given in full)", "composite z-score": -0.145}
{"smiles": "CCOC(=O)CCN1C(=O)[C@H]2[C@H]3[C@H](O)[C@H](O)CC(=O)[C@H]3CC[C@H]2C1=O", "composite z-score": -0.128}
{"smiles": "C#CCCCON=C1C[C@@H](O)[C@@H](O)[C@@H]2[C@@H]3C(=O)N(CCC(=O)OCC)C(=O)[C@@H]3CC[C@@H]12", "composite z-score": -0.0505}
{"smiles": "O=C1[C@H]2[C@H]3[C@H](O)[C@H](O)CC(=NOCc4ccccc4)[C@H]3CC[C@H]2C(=O)N1C[C@@H]1CCCO1", "composite z-score": -0.133}
{"smiles": "C#CCCCON=C1C[C@@H](O)[C@@H](O)[C@@H]2[C@@H]3C(=O)N([C@@H](C)c4ccccc4)C(=O)[C@@H]3CC[C@H]12", "composite z-score": -0.127}
{"smiles": "CCOC(=O)[C@H](Cc1ccccc1)NC(=O)CCC1CC(OC(=O)NCc2ccc3c(c2)OCO3)CC2(CCCC(COC(=O)NCc3cccc(C(F)(F)F)c3)O2)O1", "note": "(stereo not given in full)", "composite z-score": -0.0985}
{"smiles": "C=CC[C@@H]1C=C[C@H](ON=C(C)CCN2CCc3nc(CC)c(CC)cc3C2)[C@@H](CO)O1", "composite z-score": -0.0593}
{"smiles": "O=C1C2C=CC(C(O)c3ccc([N+](=O)[O-])cc3)N(Nc3ccc([N+](=O)[O-])cc3)C2C(=O)N1c1ccccc1", "note": "(stereo not given)", "composite z-score": 0.154}
{"smiles": "CC(C)[C@H](NC(=O)OC(C)(C)C)[C@@H](O)CC(=O)OC(C)(C)C", "composite z-score": -0.116}
{"smiles": "NCCCCCNC(=O)[C@@H]1C[C@@H]2C(=O)N3CCC[C@H]3C(=O)N2[C@@H]1c1cccc(OCCO)c1", "composite z-score": 0.103}
{"smiles": "COC(=O)CC=C[C@H](C)[C@@H](OCc1ccccc1Br)C(C)C", "composite z-score": -0.191}
{"smiles": "COc1ccc([Si](C)(C)[C@H]2[C@H](CCO)O[C@@]3(C(=O)N(Cc4cccc(NC(=O)[C@H](C)O)c4)c4ccccc43)[C@@H]2C)cc1", "composite z-score": -0.101}
{"smiles": "CCOC(=O)CCN1C(=O)[C@H]2[C@H]3[C@H](O)C=CC(=O)[C@@H]3CC[C@H]2C1=O", "composite z-score": -0.108}
{"smiles": "CCN1C(=O)[C@H]2[C@H]3[C@H](O)[C@H](O)CC(=NOC[C@@H](C)[C@H](OCc4ccccc4)C(C)C)[C@@H]3CC[C@H]2C1=O", "composite z-score": -0.128}
{"smiles": "CO[C@H]1COC(=O)[C@H](C)COC(=O)CC=C[C@@H](C)[C@H](OC)COC(=O)CC=C[C@@H]1C", "composite z-score": -0.226}
{"smiles": "C=C(CCCC)C(=O)CC[C@@H](OC(C)=O)c1cccc(OCCO)c1", "composite z-score": -0.152}
{"smiles": "C[C@H](c1ccccc1)N1C(=O)[C@H]2[C@@H]3C(=CC[C@H]2C1=O)C(=O)[C@H]1O[C@H]1[C@H]3O", "composite z-score": -0.135}
{"smiles": "CC(C)CON=C1C[C@@H](O)[C@@H](O)[C@@H]2[C@@H]3C(=O)N(C[C@@H]4CCCO4)C(=O)[C@@H]3CC[C@H]12", "composite z-score": -0.116}
{"smiles": "CCOC(=O)C1=CC[C@H]2C(=O)N(CC)C(=O)[C@@H]12", "composite z-score": -0.0715}
{"smiles": "C#CCCCON=C1C[C@@H](O)[C@@H](O)[C@@H]2[C@@H]3C(=O)N(c4cccc(Oc5ccccc5)c4)C(=O)[C@@H]3CC[C@@H]12", "composite z-score": -0.0296}
{"smiles": "CC(CCN1CCc2nc(-c3ccccc3)c(-c3ccccc3)cc2C1)=NOC(C)CN1CCCCc2nc(C)c(C)cc21", "note": "(stereo not given)", "composite z-score": -0.0398}
{"smiles": "CCOC(=O)[C@H](CC(C)C)NC(=O)CCC1CC(OC(=O)NCc2cccc3ccccc23)CC2(CCCC(COC(=O)NCCc3ccccc3OC)O2)O1", "note": "(stereo not given in full)", "composite z-score": -0.108}
{"smiles": "COc1cccc([C@@H]2Oc3ccc(Br)cc3C(=O)[C@H]2O)c1", "composite z-score": -0.0291}
{"smiles": "CS(=O)(=O)CCOC(=O)C1=CC(CCCO)=CC(c2cccs2)N(Cc2cccc(OC(F)(F)F)c2)C=C1C(=O)OCCS(C)(=O)=O", "note": "(stereo not given)", "composite z-score": -0.0753}
{"smiles": "NC(=O)NCC#Cc1ccc2c(c1)[C@]1(C(=O)N2)[C@H](c2ccc(O)cc2)N2[C@H](c3ccccc3)[C@H](c3ccccc3)OC(=O)[C@H]2[C@@H]1C(=O)N1CCCCCCC1", "composite z-score": 0.242}
{"smiles": "O=C(CS)NCCCCCNC(=O)[C@H]1C[C@H]2C(=O)N3CCC[C@H]3C(=O)N2[C@H]1c1cccc(OCCO)c1", "composite z-score": -0.0718}
{"smiles": "CO[C@H]1COC(=O)[C@H](C)NC(=O)[C@@H](C)COC(=O)CC=C[C@@H]1C", "composite z-score": -0.116}
{"smiles": "C=CCOC(=O)[C@H]1[C@@H]2C(=O)O[C@@H](c3ccccc3)[C@@H](c3ccccc3)N2[C@@H](c2ccc(OCCOC(=O)[C@H]3C[C@H]4C(=O)N5CCC[C@H]5C(=O)N4[C@H]3c3cccc(OCCO)c3)cc2)[C@]12C(=O)Nc1ccc(I)cc12", "composite z-score": 0.522}
{"smiles": "CCN1C(=O)[C@H]2[C@H]3[C@H](O)[C@H](O)CC(=NOCC=C(C)CCC=C(C)C)[C@H]3CC[C@H]2C1=O", "composite z-score": -0.117}
{"smiles": "CC(C)[C@@H](OCc1ccccc1)[C@H](C)C=NOC[C@@H](C)[C@H](OCc1ccccc1)C(C)C", "composite z-score": -0.164}
{"smiles": "CC=CC1=C(CO)[C@H](O)[C@H]2O[C@H]2[C@H]1O", "composite z-score": -0.027}
{"smiles": "COc1ccc(COC(=O)NN=C2C[C@@H](O)[C@@H](O)[C@@H]3[C@@H]4C(=O)N(Cc5ccc6c(c5)OCO6)C(=O)[C@@H]4CC[C@@H]23)cc1", "composite z-score": 0.0203}
{"smiles": "CN1C(=O)C2C=CC(C(O)c3ccc(I)cc3)N(NC(=O)OC(C)(C)C)C2C1=O", "note": "(stereo not given)", "composite z-score": 0.111}
{"smiles": "COc1ccc(COC(=O)NN=C2C[C@@H](O)[C@@H](O)[C@@H]3[C@@H]4C(=O)N(c5ccc(F)cc5F)C(=O)[C@@H]4CC[C@@H]23)cc1", "composite z-score": -0.0342}
{"smiles": "CCOC(=O)[C@H](CC(C)C)NC(=O)CCC1CC(OC(=O)NCCc2ccc(F)cc2)CC2(CCCC(COC(=O)NCc3ccccc3)O2)O1", "note": "(stereo not given in full)", "composite z-score": 0.0131}
